Source: PubChem BioAssay (NCATS)
Results filed as inconclusive are left out. The source made the active and inactive calls. Calls come from the whole dose curve; as a rule, active = well fitted curve in the direction sought with a large enough effect; inconclusive = small, poorly fitted or top-dose-only effect, or another doubt; inactive = no such curve, though single readings can be large or run the other way.

assay: Cytometric Cell-Based qHTS for Inhibitors of the mTORC1 Signaling Pathway in MEF (Tsc2-/-, p53-/-) Cells (AID 2660); conditions: mTORC1 pathway cytometry; series mostly up to 38.3 µM;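 note: Tsc2 and p53 null MEFs carrying empty vector with compound for 24 h; percent of cells above a phospho-rpS6 to PI ratio cutoff in each well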
Text: NIH Molecular Libraries Probe Production Centers Network [MLPCN]
NIH Chemical Genomics Center [NCGC]
Assay Submitter (PI): Blenis, John; Hoffman, Greg; Harvard University
NCGC Assay Overview: The mammalian target of rapamycin (mTOR) is an intracellular serine/threonine kinase Aberrant regulation of mTOR signaling plays a causative role in a number of human diseases, including cancer, benign tumors such as lymphangioleiomyomatosis (LAM) and Tuberous Sclerosis Complex (TSC), and metabolic diseases such as diabetes and obesity. This project aims to identify inhibitors of ribosomal protein S6 (rpS6) phosphorylation. The phosphorylation of rpS6 is a key event downstream of mTOR activation. The assay uses a phospho-specific antibody of phospho-rpS6 to detect inhibitors of mTOR activation. Mutations in the Tsc1 and Tsc2 genes are the underlying genetic lesions responsible for TSC, causing constitutive activation of the mTORC1 pathway and leading to profound effects on cell metabolism. Aberrant metabolism in cancer has recently received significant attention as a target to develop therapeutic agents in the treatment of cancer.1 As Tsc2-/- cells have lost the ability to respond to energy and growth factor deprivation, these cells are unable to properly down regulate cellular biosynthetic processes in response to metabolic stress, and are thus extremely sensitive to glucose deprivation-induced death.2 A central goal of this project is to explore the unique cell survival and metabolic properties of cells with Tsc1 or Tsc2 by screening for compounds that selectively target the Tsc2-/- MEFs by screening both Tsc2-/- and WT MEF cell lines. We hope to better understand these aspects of TSC physiology in order to exploit them for therapeutic benefit.
NCGC Acumen Assay Protocol Summary:
For quantitative high throughput analysis of mTORC1 signaling, we developed a cell-based assay for immuno-fluorescence based detection of rpS6 phosphorylation on the Acumen Explorer that will be used a platform for the primary small molecule screen. Mouse embryonic fibroblasts (MEFs) are cultured in 1536-well plates using DMEM + 10% FBS. Twenty-four hrs after plating, test compounds (solubilized in DMSO) are delivered and incubated with the cells for 24 hrs at 37 degree Celsius. Following the incubation, media with compound is aspirated and the cells are fixed in 4% paraformaldehyde (PFA) containing PBS + 0.2% TX-100. Next, PFA is aspirated, cells are washed two times with PBS plus 0.2% TX-100 and the cells are blocked for 1 hr at room temperature (blocking buffer: LiCOR Blocking Buffer plus 0.2% TX-100). This is followed by aspiration and staining with Alexa-488 conjugated-phospho-rpS6 Ser235/236 antibody for 2 hours at room temperature (Cell Signaling Technology # 4803, 1:50 dilution in blocking buffer). Cells are washed two times with PBS plus 0.2% TX-100, and stained with 10 uM propidium iodide (PI) for 20-25 minutes for cell number measurement (1:500 dilution of Hoescht staining is also added for IN Cell imaging). The plates are scanned on the Acumen Explorer laser scanning instrument (TTP Labtech) using the 488nm laser for simultaneous excitation of the Alexa-488 and PI. The fluorescence emission from the Alexa-488 conjugated rpS6 phospho-235/236 antibody staining is selected using a […] band pass filter. Fluorescence emission from the PI stain is selected using a 575-640 nm band pass filter. The normalized phospho-S6 staining is calculated as the ratio of the integrated Alexa 488 intensity divided by the integrated PI intensity for the single concentration rapamycin control (7.5 nM) and DMSO columns. […] Inhibition of the pathway is defined based on the normalized phospho-S6 intensity in rapamycin treated cells. […]

Structure (SMILES) | outcome
CCCN1CCC[C@@H]2Cc3[nH]ncc3C[C@H]21 | inactive
COc1ccccc1N1CCNCC1 | inactive
CCCC(C)(COC(N)=O)COC(=O)NC(C)C (stereo not given) | inactive
C=C(C)[C@H]1Cc2c(ccc3c2O[C@@H]2COc4cc(OC)c(OC)cc4[C@@H]2C3=O)O1 | inactive
NCC(O)c1ccc(O)cc1 (stereo not given) | inactive
CC(CCc1ccccc1)NC(C)C(O)c1ccc(O)cc1 (stereo not given) | inactive
O=C1NCN(c2ccccc2)C12CCN(CC1COc3ccccc3O1)CC2 (stereo not given) | inactive
N#CC(C#N)=Cc1ccc(O)c(O)c1 | inactive
O=c1[nH]c2ccccc2n1CCCN1CCC(n2c(=O)[nH]c3cc(Cl)ccc32)CC1 | inactive
Nc1ccncc1 | inactive
CCCN1CCC[C@@H]2Cc3nc(N)ncc3C[C@H]21 | inactive
CNCC(O)c1ccc(O)cc1 (stereo not given) | inactive
CC(=O)[C@H]1CC[C@H]2[C@@H]3CC[C@H]4C[C@](C)(O)CC[C@]4(C)[C@H]3CC[C@]12C | inactive
Cc1ncc(CNC(=O)N(CCCl)N=O)c(N)n1 | inactive
c1ccc(C2CC2)c(OCC2=NCCN2)c1 | inactive
NCC(CC(=O)O)c1ccc(Cl)cc1 (stereo not given) | inactive
Cc1cccc(C)c1NC1=NCCCS1 | inactive
CC(=O)[C@H]1CC[C@H]2[C@@H]3CC[C@H]4C[C@H](O)CC[C@]4(C)[C@H]3C(=O)C[C@]12C | inactive
NCC1(CC(=O)O)CCCCC1 | inactive
COC[C@H]1OC(=O)c2coc3c2[C@@]1(C)C1=C(C3=O)C2CCC(=O)[C@@]2(C)C[C@H]1OC(C)=O (stereo not given in full) | inactive
CC[C@@H](CO)NC(=O)[C@@H]1C=C2c3cccc4c3c(cn4C)C[C@H]2N(C)C1 | inactive
Cc1cccc(C)c1NC(=O)CN1CCCC1=O | inactive
CC(C)=CCOc1c2occc2cc2ccc(=O)oc12 | inactive
CC(O)(CS(=O)(=O)c1ccc(F)cc1)C(=O)Nc1ccc(C#N)c(C(F)(F)F)c1 (stereo not given) | inactive
C[C@@H]1O[C@@H](O[C@H]2C[C@@H](O)[C@]3(CO)[C@H]4[C@H](O)C[C@]5(C)[C@@H](C6=CC(=O)OC6)CC[C@]5(O)[C@@H]4CC[C@]3(O)C2)[C@H](O)[C@H](O)[C@H]1O | inactive
Cc1ccc(S(=O)(=O)N[C@@H](CCCCN)C(=O)CCl)cc1 | inactive
NN=C(N)N | inactive
CCC1(C2=NCCN2)Cc2ccccc2O1 (stereo not given) | inactive
COc1ccc(C(CN(C)C)C2(O)CCCCC2)cc1 (stereo not given) | inactive
CC[C@@H](CO)NC(=O)[C@@H]1C=C2c3cccc4[nH]cc(c34)C[C@H]2N(C)C1 | inactive
